Data from PubChem BioAssay (NCI).
Compounds without any hit were thinned out: in the full panel of roughly 83,000, 20% have a hit.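 Percent growth is the endpoint: 0 to 100 indicates growth inhibition (40 means 60% inhibition), 0 means no net growth, and negative values indicate cell death.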 The source made the active and inactive calls. How the source made its calls: active means growth percent below 10; inactive means the rest.

Columns and labels:
Test in all cases: NCI-60 one-dose screen, 48 h (100 = growth as untreated, 0 = no growth, -100 = all killed)
SK-MEL-2 melanoma = conditions: 10 µM unless noted
EKVX NSCLC = conditions: 10 µM unless noted
SN12C renal = conditions: 10 µM unless noted
UO-31 renal = conditions: 10 µM unless noted
ACHN renal = conditions: 10 µM unless noted
CAKI-1 renal = conditions: 10 µM unless noted
A498 renal = conditions: 10 µM
HL-60(TB) leukemia = conditions: 10 µM unless noted
CCRF-CEM leukemia = conditions: 10 µM unless noted
MOLT-4 leukemia = conditions: 10 µM unless noted
SR leukemia = conditions: 10 µM unless noted
RPMI-8226 leukemia = conditions: 10 µM unless noted
OVCAR-8 ovarian = conditions: 10 µM unless noted
OVCAR-4 ovarian = conditions: 10 µM unless noted
SK-OV-3 ovarian = conditions: 10 µM unless noted
IGROV1 ovarian = conditions: 10 µM unless noted
OVCAR-3 ovarian = conditions: 10 µM unless noted
HS 578T breast = conditions: 10 µM unless noted
TK-10 renal = conditions: 10 µM unless noted
OVCAR-5 ovarian = conditions: 10 µM unless noted

Measured: growth

COC(=O)[C@@H](C)C[C@H](Cc1ccccc1)NC(=O)c1csc([C@@H](C[C@H](C(C)C)N(C)C(=O)[C@@H](NC(=O)[C@H]2CCCCN2C)C2CCCCC2)OC(C)=O)n1
inactive: SK-MEL-2 melanoma 11.2% | EKVX NSCLC 25% | SN12C renal 12.6% | UO-31 renal 31.7% | ACHN renal 11.4% | CAKI-1 renal 14.5% | OVCAR-8 ovarian 14.6% | OVCAR-4 ovarian 36.7% | IGROV1 ovarian 22.3%
active: A498 renal -10.2% | HL-60(TB) leukemia -51.9% | CCRF-CEM leukemia 0.645% | MOLT-4 leukemia 3.17% | SR leukemia 4.79% | RPMI-8226 leukemia 4.31% | SK-OV-3 ovarian -1.95% | OVCAR-3 ovarian -21.5% | HS 578T breast -6.6%

C=COC(=O)CCN1CC1
inactive: SK-MEL-2 melanoma 115% | EKVX NSCLC 103% | SN12C renal 102% | UO-31 renal 90.6% | TK-10 renal 110% | A498 renal 77.4% | HL-60(TB) leukemia 92.3% | CCRF-CEM leukemia 105% | MOLT-4 leukemia 98.2% | SR leukemia 100% | RPMI-8226 leukemia 104% | OVCAR-8 ovarian 104% | OVCAR-5 ovarian 110% | OVCAR-4 ovarian 107% | SK-OV-3 ovarian 101% | IGROV1 ovarian 108% | OVCAR-3 ovarian 112%

Clc1ccc(CSC(Cn2ccnc2)c2ccc(Cl)cc2Cl)cc1 (stereo not drawn)
active: UO-31 renal 4.12% | HL-60(TB) leukemia -11.6% | MOLT-4 leukemia 1.87% | SR leukemia 2.95%
inactive: SK-MEL-2 melanoma 34.1% | EKVX NSCLC 31.7% | SN12C renal 38.5% | TK-10 renal 32.3% | CAKI-1 renal 20.8% | A498 renal 49.2% | CCRF-CEM leukemia 20% | RPMI-8226 leukemia 29.8% | OVCAR-8 ovarian 14.3% | OVCAR-4 ovarian 25.9% | IGROV1 ovarian 29.1% | OVCAR-3 ovarian 38.8% | HS 578T breast 63.5%

O=C(O)C1C(C(=O)O)C2(Cl)C(Cl)=C(Cl)C1(Cl)C2(Cl)Cl.[Hg] (stereo not drawn)
inactive: SK-MEL-2 melanoma 102% | EKVX NSCLC 102% | SN12C renal 87.4% | TK-10 renal 144% | ACHN renal 99% | CAKI-1 renal 101% | A498 renal 149% | HL-60(TB) leukemia 68.9% | CCRF-CEM leukemia 71.8% | MOLT-4 leukemia 72.6% | SR leukemia 60.6% | OVCAR-8 ovarian 106% | OVCAR-5 ovarian 106% | OVCAR-4 ovarian 108% | SK-OV-3 ovarian 120% | IGROV1 ovarian 74.8% | OVCAR-3 ovarian 39.8% | HS 578T breast 102%

CC[C@H](C)[C@H](NC(=O)c1ccccn1)C(=O)N(C)[C@H](C[C@@H](OC(C)=O)c1nc(C(=O)N[C@@H](Cc2ccccc2)C[C@H](C)C(=O)OC)cs1)C(C)C
active: SK-MEL-2 melanoma -8.78% | A498 renal -5.19% | HL-60(TB) leukemia -21.2% | CCRF-CEM leukemia 7.71% | SR leukemia 4.97% | OVCAR-3 ovarian -22.5% | HS 578T breast -1.12%
inactive: EKVX NSCLC 30.3% | SN12C renal 46.9% | UO-31 renal 42.2% | ACHN renal 40.2% | MOLT-4 leukemia 19.5% | RPMI-8226 leukemia 19.9% | OVCAR-8 ovarian 22.6% | OVCAR-5 ovarian 49.6% | OVCAR-4 ovarian 47.8% | SK-OV-3 ovarian 41.2% | IGROV1 ovarian 28.4%
